# Measurements as given in PubChem BioAssay (EPA / NIEHS).
# Inconclusive results are not listed. Calls of active or inactive are those of the source. The calls were made as follows, unless noted: active = hit-call score of the fitted dose curve at least 0.9, where 1 is the maximum; inconclusive = response in the unintended direction; inactive = score below 0.9.
# Columns and labels:
# [1] = target: Oxysterols receptor LXR-alpha (Homo sapiens) (UniProt Q13133); test: ATG_LXRa_TRANS: Attagene TRANS-FACTORIAL HepG2 Assay for human Liver X Receptor alpha (LXRa) (AID 2282980); details: HepG2 Attagene TRANS reporter, LXRa transactivation
# Chain of Oxysterols receptor LXR-alpha (Homo sapiens) (Q13133 whole entry, looked up, the tested form may be a part): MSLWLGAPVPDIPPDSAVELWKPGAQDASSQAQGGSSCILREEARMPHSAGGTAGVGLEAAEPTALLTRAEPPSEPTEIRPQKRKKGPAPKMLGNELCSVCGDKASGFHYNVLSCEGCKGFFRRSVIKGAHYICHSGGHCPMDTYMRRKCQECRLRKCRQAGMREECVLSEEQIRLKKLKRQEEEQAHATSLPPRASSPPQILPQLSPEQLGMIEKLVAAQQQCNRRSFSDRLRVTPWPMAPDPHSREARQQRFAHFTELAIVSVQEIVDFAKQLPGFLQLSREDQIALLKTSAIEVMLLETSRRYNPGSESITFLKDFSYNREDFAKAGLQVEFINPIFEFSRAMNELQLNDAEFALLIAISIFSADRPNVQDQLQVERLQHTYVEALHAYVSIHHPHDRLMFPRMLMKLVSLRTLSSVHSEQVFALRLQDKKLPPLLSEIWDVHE
# Outline: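 HepG2 cells were transiently transfected with multiplexed reporter units driven by chimeric LXRa–GAL4 fusion proteins, then dosed for 24 h. Reporter mRNA was quantified by RT-PCR, fluorescent labelling and capillary electrophoresis; gain of signal fitted against DMSO baseline.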
# [2] = target: Androgen Receptor/SRC-1 Co-activator, AR (gene 367) (UniProt P10275); test: OT_AR_ARSRC1_0960: Odyssey Thera (OT) 16-hour HEK293T Protein-Complementation Assay for Androgen Receptor/SRC-1 Co-activator (AID 2283353);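 also: actives raise the signal above DMSO so potency reflects increased AR and SRC-1 complex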
# Outline: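 Readout: 488 nm nuclear-to-cytoplasmic fluorescence ratio from imaging of at least 400 cells per image, 16 h post-dose. Reporter is Venus YFP complementation between AR and SRC-1 fusions, stably expressed in HEK293T; activity scored upward relative to DMSO.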
# [3] = target: Peroxisome proliferator-activated receptor gamma (Homo sapiens) (UniProt P37231); test: NVS_NR_hPPARg: NovaScreen (NVS) Nuclear Receptor Binding Assay for human Peroxisome Proliferator-activated Receptor gamma (PPARg) (AID 2283370)
# Chain of Peroxisome proliferator-activated receptor gamma (Homo sapiens) (P37231 whole entry, looked up): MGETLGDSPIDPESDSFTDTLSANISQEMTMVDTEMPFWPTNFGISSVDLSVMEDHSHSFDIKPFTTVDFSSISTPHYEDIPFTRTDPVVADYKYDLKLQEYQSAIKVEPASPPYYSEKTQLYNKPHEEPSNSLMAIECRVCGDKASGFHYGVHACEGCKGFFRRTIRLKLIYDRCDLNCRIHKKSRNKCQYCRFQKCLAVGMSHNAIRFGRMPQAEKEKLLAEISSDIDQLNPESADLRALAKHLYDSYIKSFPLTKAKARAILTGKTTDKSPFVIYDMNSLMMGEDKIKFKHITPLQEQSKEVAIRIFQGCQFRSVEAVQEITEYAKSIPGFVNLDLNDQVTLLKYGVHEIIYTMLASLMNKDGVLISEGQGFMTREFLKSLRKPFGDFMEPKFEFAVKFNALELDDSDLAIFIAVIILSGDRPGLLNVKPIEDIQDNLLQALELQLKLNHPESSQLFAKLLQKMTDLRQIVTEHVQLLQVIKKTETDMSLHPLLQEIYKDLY
# Outline: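 Cell-free binding to extracted PPARg protein, read by fluorescence polarization 2 h after dosing; loss of signal relative to DMSO baseline marks displacement. Primary screen in duplicate at 25 uM, actives retested in concentration series.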
# [4] = target: Nucleoli Translocation, AR (gene 367) (UniProt P10275); test: UPITT_HCI_U2OS_AR_TIF2_Nucleoli_Antagonist: University of Pittsburgh U2OS Androgen Receptor-Transcriptional Intermediary Factor 2 (AR-TIF2) Antagonism High Content Imaging Assay for Nucleoli Translocation (AID 2283997)
# Outline: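 Compounds are added at 20 uM final concentration in 0.2% DMSO to U2OS cells carrying AR-RFP and TIF2-GFP fusions. Nucleolar AR-RFP fluorescence is then quantified by automated imaging. Antagonism is fitted positively against DHT baseline.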
# [5] = target: rat Peripheral-type Benzodiazepine Receptor (PBR), Tspo (gene 24230) (UniProt P16257); test: NVS_MP_rPBR: NovaScreen (NVS) Membrane Protein Assay for rat Peripheral-type Benzodiazepine Receptor (PBR) (AID 2283335)
# Chain of rat Peripheral-type Benzodiazepine Receptor (PBR), Tspo (gene 24230) (P16257 whole entry, looked up): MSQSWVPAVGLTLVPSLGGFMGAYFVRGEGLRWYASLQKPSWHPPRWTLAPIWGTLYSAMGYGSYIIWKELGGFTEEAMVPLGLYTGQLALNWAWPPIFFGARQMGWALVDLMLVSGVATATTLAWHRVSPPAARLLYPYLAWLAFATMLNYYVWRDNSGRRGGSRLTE
# Outline: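 Single-concentration duplicate screening at 25 uM preceded concentration-series retesting of actives. Binding of a specific radioligand to rat kidney membrane PBR was read by filtration radiodetection after 1 h, with plate-wise positive and negative controls.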
# [6] = target: Estrogen receptor (Homo sapiens) (UniProt P03372); test: OT_ER_ERaERa_1440: Odyssey Thera (OT) 24-hour HEK293T Protein-Complementation Assay for Estrogen Receptor-alpha/-alpha Homodimer (AID 2283349);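 also: hits raise fluorescence above DMSO for agonists and antagonists alike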
# Chain of Estrogen receptor (Homo sapiens) (P03372 whole entry, looked up, the tested form may be a part): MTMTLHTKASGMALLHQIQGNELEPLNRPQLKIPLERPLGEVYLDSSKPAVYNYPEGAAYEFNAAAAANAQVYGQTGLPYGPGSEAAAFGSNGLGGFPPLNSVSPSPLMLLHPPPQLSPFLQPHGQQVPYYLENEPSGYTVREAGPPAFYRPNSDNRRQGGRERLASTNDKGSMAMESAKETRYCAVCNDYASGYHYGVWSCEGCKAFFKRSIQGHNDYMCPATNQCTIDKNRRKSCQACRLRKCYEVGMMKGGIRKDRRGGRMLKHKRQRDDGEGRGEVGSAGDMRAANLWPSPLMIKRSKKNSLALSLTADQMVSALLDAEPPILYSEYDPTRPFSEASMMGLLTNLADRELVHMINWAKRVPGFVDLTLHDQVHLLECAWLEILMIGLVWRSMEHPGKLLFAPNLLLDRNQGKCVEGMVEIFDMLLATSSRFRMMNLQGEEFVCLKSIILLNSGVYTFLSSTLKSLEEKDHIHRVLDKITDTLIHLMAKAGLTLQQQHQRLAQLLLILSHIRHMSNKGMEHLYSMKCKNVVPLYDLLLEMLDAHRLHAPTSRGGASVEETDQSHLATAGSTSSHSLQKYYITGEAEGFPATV
# Outline: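 Cells (HEK293T) carrying the fragment-tagged ERα LBD (aa 310-547) pair are treated with chemical for 24 hours. Nuclear and/or cytoplasmic fluorescence is then quantified on a laser scanning cytometer. Activity is scored as signal gain against DMSO.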
# [7] = target: Estrogen receptor (Homo sapiens) (UniProt P03372); test: OT_ER_ERaERa_0480: Odyssey Thera (OT) 8-hour HEK293T Protein-Complementation Assay for Estrogen Receptor-alpha/-alpha Homodimer (AID 2283351);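 also: rise in fluorescence from reassembled reporter fragments on ERα LBD homodimer in nucleus or whole cell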
# Outline: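 Read-out: fluorescence intensity rise relative to DMSO, nuclear for agonists, nuclear plus cytoplasmic for antagonists. Construct is the ERα LBD (aa 310-547) homodimer fragment-complementation pair, stably expressed in HEK293T; exposure 8 h.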
# [8] = target: Estrogen receptor (Homo sapiens) + Estrogen receptor beta (Homo sapiens) (UniProt P03372+Q92731); test: OT_ER_ERaERb_1440: Odyssey Thera (OT) 24-hour HEK293T Protein-Complementation Assay for Estrogen Receptor-alpha/-beta Homodimer (AID 2283356);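 also: heteromer of ER alpha and ER beta binding domains; hits raise reporter fluorescence and both agonists and antagonists give an increase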
# Chain of Estrogen receptor (Homo sapiens) + Estrogen receptor beta (Homo sapiens) (P03372 whole entry, looked up, the tested form may be a part): as above
# Chain of Estrogen receptor (Homo sapiens) + Estrogen receptor beta (Homo sapiens) (Q92731 whole entry, looked up, the tested form may be a part): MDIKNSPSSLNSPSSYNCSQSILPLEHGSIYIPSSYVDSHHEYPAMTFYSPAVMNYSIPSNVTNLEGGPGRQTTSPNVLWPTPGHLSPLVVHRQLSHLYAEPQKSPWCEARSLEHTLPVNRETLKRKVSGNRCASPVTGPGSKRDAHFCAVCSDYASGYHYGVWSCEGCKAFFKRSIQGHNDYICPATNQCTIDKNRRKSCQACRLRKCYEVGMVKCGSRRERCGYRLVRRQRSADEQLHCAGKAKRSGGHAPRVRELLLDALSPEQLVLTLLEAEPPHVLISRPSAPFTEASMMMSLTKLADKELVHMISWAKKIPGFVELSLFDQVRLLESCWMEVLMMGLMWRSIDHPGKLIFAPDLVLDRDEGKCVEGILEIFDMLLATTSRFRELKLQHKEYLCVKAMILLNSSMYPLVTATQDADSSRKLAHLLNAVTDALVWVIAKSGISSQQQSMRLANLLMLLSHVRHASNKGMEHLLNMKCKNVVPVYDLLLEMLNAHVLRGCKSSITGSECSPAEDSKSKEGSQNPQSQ
# Outline: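 HEK293T cells stably expressing a PCA pair of ERα LBD (aa 310-547) and ERβ LBD (aa 263-489) were dosed for 24 h. Fluorescence intensity increase versus DMSO vehicle was fitted as gain-of-signal.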
# [9] = target: Nuclear receptor subfamily 1 group I member 2 (Homo sapiens) (UniProt O75469); test: NVS_NR_hPXR: NovaScreen (NVS) Nuclear Receptor Binding Assay for human Pregnane X Receptor (PXR) (AID 2283365);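 also: a drop in FRET signal versus DMSO baseline means the compound binds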
# Chain of Nuclear receptor subfamily 1 group I member 2 (Homo sapiens) (O75469 whole entry, looked up): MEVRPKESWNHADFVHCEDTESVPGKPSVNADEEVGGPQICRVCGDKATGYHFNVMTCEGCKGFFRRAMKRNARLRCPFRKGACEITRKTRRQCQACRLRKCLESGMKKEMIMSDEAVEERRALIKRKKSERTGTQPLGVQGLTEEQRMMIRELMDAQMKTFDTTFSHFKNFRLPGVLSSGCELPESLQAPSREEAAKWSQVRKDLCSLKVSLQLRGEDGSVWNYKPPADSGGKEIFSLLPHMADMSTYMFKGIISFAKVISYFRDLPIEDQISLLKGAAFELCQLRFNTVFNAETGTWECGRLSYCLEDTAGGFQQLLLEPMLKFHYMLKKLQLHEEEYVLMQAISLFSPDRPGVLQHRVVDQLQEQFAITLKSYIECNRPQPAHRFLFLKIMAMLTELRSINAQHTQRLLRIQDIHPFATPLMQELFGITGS
# Outline: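 Cell-free binding assay with extracted human PXR protein, read by TR-FRET 2 h after dosing; loss of signal relative to DMSO baseline indicates binding. Primary screen at 25 uM in duplicate, actives retested in concentration series.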
# [10] = target: Estrogen receptor (Homo sapiens) (UniProt P03372); test: OT_ERa_GFPERaERE_0480: Odyssey Thera (OT) 8-hour HeLa Transcription Induction Assay for Estrogen Receptor (AID 2283381; active = hit-call score of the fitted dose curve at least 0.9, where 1 is the maximum; inactive = score below 0.9)
# Outline: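 GFP-ERE reporter, HeLa, 8 h exposure. Readout: fluorescence microscopy, high-content image analysis. Fit direction positive vs DMSO negative control.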
# [11] = target: Estrogen receptor (Homo sapiens) (UniProt P03372); test: OT_ERa_GFPERaERE_0120: Odyssey Thera (OT) 2-hour HeLa Transcription Induction Assay for Estrogen Receptor (AID 2283382)
# Outline: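 Fluorescence microscopy read-out: inducible fluorescent protein reporter in HeLa cells, imaged 2 h post-dose. Signal increase over DMSO negative control fitted as single primary endpoint via high content image analysis.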
# [12] = CEETOX_H295R_MTT_cell_viability: Viability Assessment in the CeeTox HT-H295R MTT Assay (AID 2283718; active = hit-call score of the fitted dose curve at least 0.9, where 1 is the maximum; inactive = score below 0.9;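 as to AC50: curve fitted both ways so AC50 may mark viability loss or gain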)
# Outline: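 Human H295R adrenal cells, prestimulated 48 h with 10 uM forskolin, were exposed 48 h to chemicals in 0.1% DMSO. Viability was measured in the same wells by MTT (0.5 mg/ml, 4 h, 37 C), absorbance 570/650 nm, as percent of controls.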
# [13] = target: human Phosphodiesterase 10 (PDE10), PDE10A (gene 10846) (UniProt Q9Y233); test: NVS_ENZ_hPDE10: NovaScreen (NVS) Enzymatic Assay for human Phosphodiesterase 10 (PDE10) (AID 2283195)
# Chain of human Phosphodiesterase 10 (PDE10), PDE10A (gene 10846) (Q9Y233 whole entry, looked up): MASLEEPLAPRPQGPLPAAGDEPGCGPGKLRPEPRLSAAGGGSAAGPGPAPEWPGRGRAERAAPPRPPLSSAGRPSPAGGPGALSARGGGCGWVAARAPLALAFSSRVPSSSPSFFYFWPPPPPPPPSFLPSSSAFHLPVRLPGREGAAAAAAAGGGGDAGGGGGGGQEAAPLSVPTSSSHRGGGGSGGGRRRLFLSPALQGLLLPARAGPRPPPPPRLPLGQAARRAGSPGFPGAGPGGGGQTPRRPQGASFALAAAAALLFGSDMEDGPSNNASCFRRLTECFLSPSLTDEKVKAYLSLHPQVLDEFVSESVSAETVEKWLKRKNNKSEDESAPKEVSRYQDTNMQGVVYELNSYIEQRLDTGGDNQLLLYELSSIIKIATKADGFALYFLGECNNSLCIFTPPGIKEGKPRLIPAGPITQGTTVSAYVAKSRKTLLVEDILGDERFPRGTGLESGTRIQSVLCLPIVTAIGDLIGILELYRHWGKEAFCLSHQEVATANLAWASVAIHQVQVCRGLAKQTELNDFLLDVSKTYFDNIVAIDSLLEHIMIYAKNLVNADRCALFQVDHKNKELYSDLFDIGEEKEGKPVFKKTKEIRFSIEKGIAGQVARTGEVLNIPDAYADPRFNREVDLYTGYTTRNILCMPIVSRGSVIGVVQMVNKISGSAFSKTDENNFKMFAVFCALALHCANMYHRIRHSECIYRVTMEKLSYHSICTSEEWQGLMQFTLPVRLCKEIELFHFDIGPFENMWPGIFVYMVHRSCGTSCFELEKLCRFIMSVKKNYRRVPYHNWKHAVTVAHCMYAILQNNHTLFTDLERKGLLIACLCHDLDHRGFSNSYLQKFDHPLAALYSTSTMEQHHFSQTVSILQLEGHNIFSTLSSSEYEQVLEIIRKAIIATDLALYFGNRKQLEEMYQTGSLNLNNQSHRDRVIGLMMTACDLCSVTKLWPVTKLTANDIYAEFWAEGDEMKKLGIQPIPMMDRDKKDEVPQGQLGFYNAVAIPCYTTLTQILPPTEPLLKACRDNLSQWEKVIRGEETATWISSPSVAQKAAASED
# Outline: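 Biochemical single-readout PDE10A assay, cell-free, extracted protein. Compounds first screened at 25 uM in duplicate, hits then titrated to 50 uM max. Activity measured after 1 h; loss-of-signal fitted against DMSO negative control.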
# [14] = target: human Matrix Metalloproteinase-9 (MMP9), MMP9 (gene 4318) (UniProt P14780); test: NVS_ENZ_hMMP9: NovaScreen (NVS) Enzymatic Assay for human Matrix Metalloproteinase-9 (MMP9) (AID 2283190);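 also: cell-free recombinant MMP9 protease activity read by fluorescent substrate signal; active means inhibition seen as loss of fluorescence signal versus DMSO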
# Outline: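 Screening concentration 25 uM, duplicate wells, then dose series for confirmation. Cell-free enzymatic reaction measured by fluorescence intensity 1 h post-dosing; decreased signal versus DMSO taken as activity.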
# [15] = target: human Phosphatase and Tensin Homolog (PTEN), PTEN (gene 5728) (UniProt P60484); test: NVS_ENZ_hPTEN: NovaScreen (NVS) Enzymatic Assay for human Phosphatase and Tensin Homolog (PTEN) (AID 2283203)
# Chain of human Phosphatase and Tensin Homolog (PTEN), PTEN (gene 5728) (P60484 whole entry, looked up): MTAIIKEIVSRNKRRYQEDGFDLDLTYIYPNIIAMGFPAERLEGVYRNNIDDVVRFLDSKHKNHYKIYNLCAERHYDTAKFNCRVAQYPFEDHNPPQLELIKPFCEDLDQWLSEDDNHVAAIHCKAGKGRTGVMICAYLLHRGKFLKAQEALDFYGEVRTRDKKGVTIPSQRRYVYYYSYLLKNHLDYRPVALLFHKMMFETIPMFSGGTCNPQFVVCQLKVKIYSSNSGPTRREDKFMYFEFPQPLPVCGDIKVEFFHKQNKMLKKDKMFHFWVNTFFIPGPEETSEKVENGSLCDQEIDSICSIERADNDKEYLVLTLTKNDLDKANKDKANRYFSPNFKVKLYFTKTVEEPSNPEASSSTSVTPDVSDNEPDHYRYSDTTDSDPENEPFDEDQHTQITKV
# Outline: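 Loss of fluorescent product signal after mobility-shift separation reports PTEN activity, recombinant human enzyme, 1 h after compound addition. Single 25 uM duplicate screen, then concentration-response on actives; DMSO baseline.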
# [16] = CCTE_Deisenroth_5AR_NBTE_donor: CCTE's 5alpha-reductase NanoBRET Target Engagement Assay […], Deisenroth Lab (AID 2284319; active = hit-call score of the fitted dose curve at least 0.9, where 1 is the maximum; inactive = score below 0.9); details: actives raise or lower the signal
# Outline: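 In this secondary endpoint, donor luminescence from SRD5A2-NanoLuc in transfected HEK293T flags artifacts. Test chemical (10 nM - 29.9 uM) is present five hours, tracer the last two; mock-tracer wells run plate-matched; data fitted bidirectionally against DMSO.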
# [17] = test system: SRD5A2 (gene 6716); test: CCTE_Deisenroth_5AR_NBTE_ratio: CCTE's 5alpha-reductase NanoBRET Target Engagement Assay - Ratio, Deisenroth Lab (AID 2284322; active = hit-call score of the fitted dose curve at least 0.9, where 1 is the maximum; inactive = score below 0.9); details: actives raise or lower the signal
# Outline: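 SRD5A2-NanoLuc HEK293T; cmpd 10 nM-29.9 uM, 3 h preinc + testosterone tracer 2 h; NanoBRET ratio 650/460; bidirectional fit vs DMSO.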
# [18] = target: human Phosphoinositide 3-kinase alpha (PI3Ka), PIK3CA (gene 5290) (UniProt P42336); test: NVS_ENZ_hPI3Ka: NovaScreen (NVS) Enzymatic Assay for human Phosphoinositide 3-kinase alpha (PI3Ka) (AID 2283196)
# Outline: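 Duplicate single-point screen (25 uM), then singleton dose-response (max 50 uM) for compounds meeting the threshold. Cell-free kinase reaction, 1 h; fluorescent mobility-shift readout.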
# [19] = target: Peroxisome proliferator-activated receptor gamma (Homo sapiens) (UniProt P37231); test: OT_PPARg_PPARgSRC1_0480: Odyssey Thera (OT) 8-hour Protein-Complementation Assay for Peroxisome Proliferator-activated Receptor Gamma / SRC-1 Co-activator (AID 2283387);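 also: nuclear to cytoplasmic split Venus YFP fluorescence ratio reporting PPARg SRC-1 interaction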
# Outline: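 Split-YFP (IFP1/IFP2) PPARg/SRC-1 reporter, HEK293T, 37 °C, 5% CO2; 8 h compound; formaldehyde fix + Draq5; high-content imaging, N/C ratio, ≥350 cells/image, positive direction vs DMSO.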
# [20] = target: Estrogen receptor (Homo sapiens) (UniProt P03372); test: NVS_NR_hER: NovaScreen (NVS) Nuclear Receptor Binding Assay for human Estrogen Receptor (ER) (AID 2283348)
# Outline: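 MCF7-derived receptor extract, radiolabelled ligand, competitive displacement. Read: scintillation counts at 18 h. DMSO = negative control/baseline. Primary 25 uM duplicate; follow-up concentration–response.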
smiles,measurement,setting,value
COc1cc(OC)nc(Oc2cccc(Oc3nc(OC)cc(OC)n3)c2C(=O)O)n1,outcome,[1],inactive
same,outcome,[2],inactive
same,outcome,[3],inactive
same,outcome,[4],inactive
CC(C)COP(=O)(OCC(C)C)OCC(C)C,AC50,[5],19.2 µM (active)
Cc1cc(C)c(C2=C(OC(=O)CC(C)(C)C)C3(CCCC3)OC2=O)c(C)c1,outcome,[6],inactive
same,outcome,[7],inactive
same,outcome,[8],inactive
same,outcome,[9],inactive
same,outcome,[3],inactive
same,outcome,[10],inactive
same,outcome,[11],inactive
same,AC50,[12],93.1 µM (active)
CC(C)(C)C(O)C(Oc1ccc(-c2ccccc2)cc1)n1cncn1 (configuration not stated),outcome,[12],inactive
O=[N+]([O-])C=Cc1ccccc1,outcome,[13],inactive
CC=Cc1ccc2c(c1)OCO2,AC50,[14],5.42 µM (active)
ClC1=C(Cl)[C@]2(Cl)[C@@H]3[C@@H](Cl)[C@H](Cl)C[C@@H]3[C@@]1(Cl)C2(Cl)Cl,outcome,[15],inactive
CC(=O)c1cc2c(cc1C)C(C)(C)C(C)CC2(C)C (configuration not stated),outcome,[12],inactive
same,outcome,[16],inactive
same,outcome,[17],inactive
O=c1c2ccccc2c(=O)c2c1cc(Cl)c1[nH]c3c([nH]c12)c(Cl)cc1c(=O)c2ccccc2c(=O)c13,outcome,[13],inactive
same,AC50,[18],4.37 µM (active)
Nc1ccccc1,outcome,[1],inactive
N#CCCCCC#N,outcome,[13],inactive
CCCCCCCCCCCCCCCC[N+](C)(C)C,AC50,[9],0.899 µM (active)
same,outcome,[19],inactive
same,AC50,[16],16.3 µM (active)
same,outcome,[17],inactive
C=CC(=O)OCCO,AC50,[12],26.7 µM (active)
O=C1C(Cl)=C(Cl)C(=O)C(Cl)=C1Cl,outcome,[1],inactive
same,outcome,[20],inactive
C=C(Cl)CCl,outcome,[1],inactive
